ChEMBL document CHEMBL3988442, “University of Dundee, Small-Polar-MMV Screening Library” (2021)
For some assays here: Measured potencies and affinities stand elsewhere.

Assays:
Set-up in all cases: scale not given: direction of the effect not stated beside the values
[1] = biological target: Protein translocase subunit SecA (Escherichia coli (strain K12)) (UniProt P10408); test: Assay to Identify E. coli SecA ATPase Inhibitors; assay type: functional; conditions: 30 µM
[2] = biological target: T1, Ubiquitin-activating enzyme e1, putative (Leishmania donovani (strain BPK282A1)) (UniProt E9BSI1); test: Leishmania donovani Ubiquitin Activating Enzyme (LdE1); assay type: functional; conditions: 30 µM
T1 sequence (whole entry): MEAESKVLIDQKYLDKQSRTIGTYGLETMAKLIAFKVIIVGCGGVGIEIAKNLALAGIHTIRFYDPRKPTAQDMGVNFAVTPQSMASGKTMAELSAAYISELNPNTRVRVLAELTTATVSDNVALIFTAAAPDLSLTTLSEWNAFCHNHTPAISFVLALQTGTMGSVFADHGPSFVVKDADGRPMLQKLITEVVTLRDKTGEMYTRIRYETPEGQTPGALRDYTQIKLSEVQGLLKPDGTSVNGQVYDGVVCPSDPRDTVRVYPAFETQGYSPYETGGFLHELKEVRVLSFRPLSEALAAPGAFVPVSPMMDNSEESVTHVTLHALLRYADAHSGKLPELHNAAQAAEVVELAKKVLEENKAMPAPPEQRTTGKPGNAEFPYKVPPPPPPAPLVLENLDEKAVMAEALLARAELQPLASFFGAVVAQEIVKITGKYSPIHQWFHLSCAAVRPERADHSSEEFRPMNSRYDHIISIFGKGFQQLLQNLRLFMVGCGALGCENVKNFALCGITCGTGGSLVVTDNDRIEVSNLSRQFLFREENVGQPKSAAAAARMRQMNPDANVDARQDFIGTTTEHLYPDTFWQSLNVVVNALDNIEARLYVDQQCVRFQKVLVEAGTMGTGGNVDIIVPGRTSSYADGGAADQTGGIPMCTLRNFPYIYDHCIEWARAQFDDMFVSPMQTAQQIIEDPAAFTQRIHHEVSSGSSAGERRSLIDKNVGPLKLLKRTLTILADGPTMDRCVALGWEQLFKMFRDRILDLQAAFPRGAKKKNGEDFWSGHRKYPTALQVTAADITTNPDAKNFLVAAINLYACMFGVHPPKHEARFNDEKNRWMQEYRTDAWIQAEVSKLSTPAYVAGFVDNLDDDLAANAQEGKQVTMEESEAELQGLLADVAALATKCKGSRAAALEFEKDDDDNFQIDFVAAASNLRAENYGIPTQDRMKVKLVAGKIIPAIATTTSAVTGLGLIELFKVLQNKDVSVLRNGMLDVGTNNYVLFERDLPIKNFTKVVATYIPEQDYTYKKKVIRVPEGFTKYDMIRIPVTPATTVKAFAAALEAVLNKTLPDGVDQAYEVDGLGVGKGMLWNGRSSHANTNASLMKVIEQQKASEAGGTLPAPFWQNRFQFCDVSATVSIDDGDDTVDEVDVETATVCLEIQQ

[3] = biological target: AMP-activated protein kinase, AMPK (Homo sapiens) (UniProt P54646+O43741+P54619+Q9UGJ0+Q9Y478+Q13131+Q9UGI9); test: AMP-dependent Kinase enzyme assay. An in vitro enzyme assay that detects ADP turnover that is directly proportional to AMPK activity. This uses naive AMPK that is activated during the assay with MK-8722; assay type: functional; conditions: 30 µM
[4] = biological target: Sialic acid-binding Ig-like lectin 9 (Homo sapiens) (UniProt Q9Y336); test: Hs-Siglec9 ALPHAscreen SOP 20170721; conditions: 10 µM
Trypanosoma cruzi = test: Trypanosoma cruzi phosphomannomutase and mannose-1-phosphate guanylyltransferase assay; assay type: functional; conditions: 10 µM
[5] = biological target: T2, Arginase-2, mitochondrial (Homo sapiens) (UniProt P78540); test: in vitro enzyme assay to detect the production of urea directly proportional to the activity of Arginase II; assay type: functional; conditions: 33.3 µM; further: in the data most compounds retested in dose-response had high values
T2 sequence (whole entry): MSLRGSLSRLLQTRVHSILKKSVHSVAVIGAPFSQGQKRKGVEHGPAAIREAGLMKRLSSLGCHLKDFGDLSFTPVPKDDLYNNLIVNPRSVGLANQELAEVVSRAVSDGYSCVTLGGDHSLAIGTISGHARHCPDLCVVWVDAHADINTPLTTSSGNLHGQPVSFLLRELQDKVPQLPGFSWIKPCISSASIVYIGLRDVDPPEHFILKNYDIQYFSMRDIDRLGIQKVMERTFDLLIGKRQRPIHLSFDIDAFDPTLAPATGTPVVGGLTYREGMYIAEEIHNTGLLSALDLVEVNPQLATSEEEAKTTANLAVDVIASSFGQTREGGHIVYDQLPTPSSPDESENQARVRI

[6] = biological target: T3, Proteasome subunit beta (Trypanosoma cruzi) (UniProt O96673); test: Trypanosoma cruzi proteasome chymotrypsin-like activity (TcProtChymo) assay.; further: in the data most compounds retested in dose-response had high values; assay type: functional; conditions: 9.37 µM
T3 sequence (whole entry): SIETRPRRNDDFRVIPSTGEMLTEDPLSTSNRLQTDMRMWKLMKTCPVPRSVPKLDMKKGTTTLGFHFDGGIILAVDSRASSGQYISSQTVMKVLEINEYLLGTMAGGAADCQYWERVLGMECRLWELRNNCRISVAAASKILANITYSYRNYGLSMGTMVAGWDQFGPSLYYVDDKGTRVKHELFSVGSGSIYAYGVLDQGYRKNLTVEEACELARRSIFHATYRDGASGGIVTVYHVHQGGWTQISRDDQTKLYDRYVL

Homo sapiens = species: Homo sapiens; test: To identify inhibition of the IFN signalling (Jak-Stat) pathway via expression of an eGFP reporter gene under the control of an IFN-stimulated response element (ISRE) containing MxA promoter.; assay type: functional; conditions: 30 µM
[7] = biological target: T4, Tyrosyl-tRNA synthetase, putative (Trypanosoma cruzi (strain CL Brener)) (UniProt Q4DSP6); test: Trypanosoma cruzi tyrosyl tRNA synthetase (TcYRS) _High Tyrosine SOP; assay type: functional; conditions: 30 µM; further: in the data most compounds retested in dose-response had high values
T4 sequence (whole entry): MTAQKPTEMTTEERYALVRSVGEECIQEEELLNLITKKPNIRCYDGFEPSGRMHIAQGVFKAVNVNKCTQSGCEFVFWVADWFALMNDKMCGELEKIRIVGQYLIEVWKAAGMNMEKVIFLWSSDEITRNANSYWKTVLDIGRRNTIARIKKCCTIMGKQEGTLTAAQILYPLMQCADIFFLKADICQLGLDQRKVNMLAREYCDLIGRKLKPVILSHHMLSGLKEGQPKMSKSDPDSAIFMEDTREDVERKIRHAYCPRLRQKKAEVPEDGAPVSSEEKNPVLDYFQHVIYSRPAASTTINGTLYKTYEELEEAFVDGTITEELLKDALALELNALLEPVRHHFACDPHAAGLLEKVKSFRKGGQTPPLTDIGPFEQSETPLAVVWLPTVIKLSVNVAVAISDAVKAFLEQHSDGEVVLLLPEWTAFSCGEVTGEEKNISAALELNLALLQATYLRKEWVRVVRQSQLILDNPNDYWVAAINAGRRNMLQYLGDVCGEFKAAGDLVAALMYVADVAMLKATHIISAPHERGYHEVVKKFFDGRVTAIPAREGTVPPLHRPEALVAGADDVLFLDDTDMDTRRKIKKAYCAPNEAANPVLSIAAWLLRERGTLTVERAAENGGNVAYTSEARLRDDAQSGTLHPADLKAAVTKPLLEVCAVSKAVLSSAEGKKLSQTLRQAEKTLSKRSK

[8] = biological target: T4, Tyrosyl-tRNA synthetase, putative (Trypanosoma cruzi (strain CL Brener)); test: Trypanosoma cruzi tyrosyl tRNA synthetase (TcYRS) SOP; assay type: functional; conditions: 30 µM
[9] = biological target: Chromo domain-containing protein 1 (Saccharomyces cerevisiae (strain ATCC 204508 / S288c) (Baker's yeast)) (UniProt P32657); test: ScCHD-1 Enzyme Inhibition Assay; assay type: functional; conditions: 30 µM; further: in the data most compounds retested in dose-response had high values
Sequence of Chromo domain-containing protein 1 (Saccharomyces cerevisiae (strain ATCC 204508 / S288c) (Baker's yeast)) (P32657 whole entry, the tested form may be a part): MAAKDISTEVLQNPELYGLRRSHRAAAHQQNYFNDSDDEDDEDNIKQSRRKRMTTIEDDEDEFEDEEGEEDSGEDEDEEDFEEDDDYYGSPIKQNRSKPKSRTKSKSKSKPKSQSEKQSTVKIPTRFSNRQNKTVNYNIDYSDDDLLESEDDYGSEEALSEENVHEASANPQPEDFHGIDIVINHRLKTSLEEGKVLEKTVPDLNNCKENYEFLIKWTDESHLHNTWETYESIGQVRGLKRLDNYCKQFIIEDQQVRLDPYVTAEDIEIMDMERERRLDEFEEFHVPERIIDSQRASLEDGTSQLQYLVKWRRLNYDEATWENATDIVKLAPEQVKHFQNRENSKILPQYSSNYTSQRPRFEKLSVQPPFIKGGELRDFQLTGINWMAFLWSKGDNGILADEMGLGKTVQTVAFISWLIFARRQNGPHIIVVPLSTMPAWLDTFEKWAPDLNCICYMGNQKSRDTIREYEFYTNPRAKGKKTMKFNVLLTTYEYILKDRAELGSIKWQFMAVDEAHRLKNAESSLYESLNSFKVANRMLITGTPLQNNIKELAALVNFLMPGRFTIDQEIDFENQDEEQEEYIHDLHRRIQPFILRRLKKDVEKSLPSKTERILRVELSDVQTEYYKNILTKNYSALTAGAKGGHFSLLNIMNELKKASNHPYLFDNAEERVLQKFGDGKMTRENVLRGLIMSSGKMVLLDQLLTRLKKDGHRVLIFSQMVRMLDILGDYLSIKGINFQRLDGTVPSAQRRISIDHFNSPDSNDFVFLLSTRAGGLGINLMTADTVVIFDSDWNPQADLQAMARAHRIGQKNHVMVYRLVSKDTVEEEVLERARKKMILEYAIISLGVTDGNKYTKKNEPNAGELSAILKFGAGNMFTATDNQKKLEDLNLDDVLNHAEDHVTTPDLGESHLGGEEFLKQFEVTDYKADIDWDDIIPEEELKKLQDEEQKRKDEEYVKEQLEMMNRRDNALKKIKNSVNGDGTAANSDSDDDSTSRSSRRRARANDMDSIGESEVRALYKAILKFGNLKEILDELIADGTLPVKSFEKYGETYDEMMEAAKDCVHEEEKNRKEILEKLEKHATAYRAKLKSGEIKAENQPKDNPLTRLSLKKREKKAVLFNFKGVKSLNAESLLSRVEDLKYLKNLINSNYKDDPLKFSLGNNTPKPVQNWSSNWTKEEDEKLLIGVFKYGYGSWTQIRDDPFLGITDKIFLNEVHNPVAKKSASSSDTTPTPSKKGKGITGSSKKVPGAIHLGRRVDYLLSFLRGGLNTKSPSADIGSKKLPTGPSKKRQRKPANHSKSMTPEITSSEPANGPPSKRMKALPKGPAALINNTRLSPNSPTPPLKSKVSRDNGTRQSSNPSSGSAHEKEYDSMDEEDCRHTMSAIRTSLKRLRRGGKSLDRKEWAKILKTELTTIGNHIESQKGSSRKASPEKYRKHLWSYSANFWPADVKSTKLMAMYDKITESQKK

Sequence of Sialic acid-binding Ig-like lectin 9 (Homo sapiens) (Q9Y336 whole entry): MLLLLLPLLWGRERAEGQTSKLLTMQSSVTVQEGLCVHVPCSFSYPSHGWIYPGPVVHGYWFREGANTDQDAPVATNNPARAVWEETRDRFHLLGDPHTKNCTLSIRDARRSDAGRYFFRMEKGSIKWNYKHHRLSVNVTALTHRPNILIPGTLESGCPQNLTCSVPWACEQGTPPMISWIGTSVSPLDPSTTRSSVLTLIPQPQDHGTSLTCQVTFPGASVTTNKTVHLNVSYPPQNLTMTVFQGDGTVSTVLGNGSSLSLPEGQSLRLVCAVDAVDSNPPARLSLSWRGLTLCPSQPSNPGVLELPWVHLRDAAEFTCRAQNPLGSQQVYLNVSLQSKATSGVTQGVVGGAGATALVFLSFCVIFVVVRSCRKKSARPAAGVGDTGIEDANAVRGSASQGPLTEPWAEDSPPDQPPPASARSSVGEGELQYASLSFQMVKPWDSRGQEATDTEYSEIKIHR
Sequence of Protein translocase subunit SecA (Escherichia coli (strain K12)) (P10408 whole entry): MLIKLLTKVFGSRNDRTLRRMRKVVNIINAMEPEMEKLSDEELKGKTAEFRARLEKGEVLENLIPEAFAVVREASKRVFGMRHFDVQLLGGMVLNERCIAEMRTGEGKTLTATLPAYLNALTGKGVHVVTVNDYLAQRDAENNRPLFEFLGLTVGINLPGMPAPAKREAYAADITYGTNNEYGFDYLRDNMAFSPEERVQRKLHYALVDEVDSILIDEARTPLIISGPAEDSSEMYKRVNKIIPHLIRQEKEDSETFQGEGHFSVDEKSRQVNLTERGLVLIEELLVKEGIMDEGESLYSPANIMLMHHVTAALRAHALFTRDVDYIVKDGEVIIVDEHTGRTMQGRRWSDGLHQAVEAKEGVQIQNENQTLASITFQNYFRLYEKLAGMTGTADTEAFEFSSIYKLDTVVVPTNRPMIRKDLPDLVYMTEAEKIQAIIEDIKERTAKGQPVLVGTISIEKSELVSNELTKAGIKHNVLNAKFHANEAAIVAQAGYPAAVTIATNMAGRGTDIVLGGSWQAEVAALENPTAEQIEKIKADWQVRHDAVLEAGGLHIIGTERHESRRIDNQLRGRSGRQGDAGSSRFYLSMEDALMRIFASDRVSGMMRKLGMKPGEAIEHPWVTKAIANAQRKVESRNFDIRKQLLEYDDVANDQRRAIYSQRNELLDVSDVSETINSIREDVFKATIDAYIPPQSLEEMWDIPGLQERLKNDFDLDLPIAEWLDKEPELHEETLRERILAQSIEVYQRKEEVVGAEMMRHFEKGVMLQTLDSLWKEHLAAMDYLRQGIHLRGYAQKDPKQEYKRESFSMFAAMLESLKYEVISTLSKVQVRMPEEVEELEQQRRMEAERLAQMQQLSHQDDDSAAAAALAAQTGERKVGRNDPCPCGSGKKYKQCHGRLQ

| Structure (SMILES) | Percent Effect [1] | Percent Effect [2] | Percent Effect [3] | Percent Effect [4] | Percent Effect (Trypanosoma cruzi) | Percent Effect [5] | Percent Effect [6] | Percent Effect (Homo sapiens) | Percent Effect [7] | Percent Effect [8] | Percent Effect [9] |
| --- | --- | --- | --- | --- | --- | --- | --- | --- | --- | --- | --- |
| O=C(NCCNc1cnccn1)C1CCN(C(=O)N2CCCC2)CC1 | -3.3% | 19% | -1.9% | -1.57% | -2.36% | -5.81% | 15.6% | 8.62% | -3.12% | 17.7% | -23.5% |
| COc1c(C)cnc(CN2CCCCC2Cn2nc(C)nc2C)c1C (configuration not stated) | 0.617% | 17.7% | -1.73% | -6.46% | 2.55% | 5.32% | 14.8% | 4.74% | 14.3% | 26.6% | -9.69% |
| Cc1ccc(C(=O)N2CCC3(CCN(C(=O)c4cccnc4)C3)CC2)o1 | -2.08% | 13.5% | 6.42% | -12.6% | -3.62% | 14.3% | 13.8% | -16.6% | 1.08% | 5.13% | -2.81% |
| Cc1ccc(CCNC(=O)N2CCCC(Cc3nccn3C)C2)cn1 (configuration not stated) | -5.16% | 0% | -1.4% | 2.27% | 4.49% | -2.5% | 9.89% | 16.9% | 7.92% | 13.4% | -0.907% |
| Cc1ccc2cc(CNCCCO)c(=O)[nH]c2c1 | 2.35% | 9.46% | 7.11% | -4.27% | -5.34% | 4.41% | 5.15% | 8.44% | 1.07% | 9.09% | -13.8% |
| CN(Cc1cnn(C)c1)C(=O)c1ccc(=O)n(C)n1 | -3.21% | 7.89% | 2.81% | -2.3% | 5.16% | -5.92% | 12.9% | 9.62% | 6.38% | 10.4% | -4.41% |
| CCC1(CO)CCCN(c2ncccc2C#N)C1 (configuration not stated) | -4.07% | -5.41% | -0.35% | 5.12% | -1.74% | -3.81% | -0.69% | 19.1% | -1.59% | 0% | -3.09% |
| O=C(CCc1ccccn1)N1CCc2cc(Cl)cc(Cl)c2C1 | -0.0645% | 7.79% | 5.1% | 1.57% | -9.34% | -17.9% | 15% | 47.7% | -1.07% | -3.7% | -2.98% |
| O=C1CC2(CCN(c3nncs3)C2)CN1c1ccccc1 (configuration not stated) | -2.98% | 5.41% | -3.44% | 2.02% | -5.66% | 4.58% | 12.4% | -3.33% | 4.95% | 11% | 0.436% |
| COc1ccc2nnc(CCCC(=O)NCCC3=CCCCC3)n2n1 | -0.326% | 12% | -1.46% | -0.0396% | 4.71% | -7.57% | 12.2% | 23.4% | 7.41% | 17.9% | -9.92% |
| Cc1cnn(CC(C)NCc2csc(-c3ccco3)n2)c1 (configuration not stated) | -3.81% | -3.8% | 10.6% | -3.77% | -5.44% | -3.66% | 10.1% | 18.9% | 11.5% | 2.53% | -23.7% |
| O=C(Cn1cnc(NC(=O)CC2CCCC2)n1)NCc1ccccc1 | -6.6% | 15.8% | -2.47% | 8.52% | 9.96% | -1.53% | 2.84% | 11.9% | 6.37% | 17.1% | -12.2% |
| Cc1cc(C)n(CC2CCCN2C(=O)c2cc[nH]n2)n1 (configuration not stated) | -7.68% | 16.5% | -4.09% | -3.12% | 0.923% | 0.215% | 8.58% | -2.4% | 7.29% | 17.7% | -34.4% |
| CC(Sc1nnnn1C1CCOCC1)C(=O)NC1CCCCC1 (configuration not stated) | -6.54% | 2.67% | -2.78% | 37.4% | 3.21% | 3.65% | 13.8% | 24.9% | 7.1% | 16.1% | -4.98% |
| O=C(c1cccnc1N1CCOCC1)N1CCCC1Cn1cccn1 (configuration not stated) | -4.57% | 7.79% | 5.93% | 8.78% | 1.47% | 0.632% | -0.242% | -15.5% | 3.81% | 2.35% | -12% |
| Cc1n[nH]c(C2CN(C(=O)c3cnc[nH]3)CCO2)n1 (configuration not stated) | -2.98% | 7.79% | 4.4% | 7.68% | 3.62% | -1.05% | 12.8% | -9.06% | 5.71% | 21.2% | -19.1% |
| CCOCCC(=O)Nc1cccc(Oc2ccccn2)c1 | -5.45% | 0% | -0.587% | 2.14% | 0.487% | 2.37% | 0.288% | -0.792% | 0% | -5.2% | 6.72% |
| CCn1ccnc1CN1CCN(CC(=O)NC(C)(C#N)C2CC2)CC1 (configuration not stated) | 1.69% | 15.8% | -1.29% | -1.29% | -8.84% | -3.45% | 18.9% | 16.7% | 5.39% | 9.76% | -5.07% |
| CCO[C@@H]1CO[C@@]2(CCCN(C(=O)c3ccc(OC)c(F)c3)C2)C1 | -3.5% | 10.4% | 6.36% | -0.114% | -3.06% | 11% | 16.5% | 6.86% | 11.6% | 8.97% | -7.2% |
| Cc1nccn1C1CCCN(C(=O)C2=NN(C)C(=O)CC2)C1 (configuration not stated) | -0.962% | 18.9% | 2.88% | -10.1% | -3.68% | -4.81% | 20.9% | 23.8% | 4.43% | 6.17% | -3.99% |
| Cc1cncc(C2CCCN(C(=O)c3scnc3C)C2)n1 (configuration not stated) | -5.85% | 1.35% | 3.8% | 2.37% | 0.395% | -2.09% | 7.33% | 2.09% | 3.23% | 11.7% | -22.3% |
| Cc1ccc(C(C)NC(=O)Cc2c(C)nc3c(c2C)c(=O)[nH]n3C)o1 (configuration not stated) | -4.2% | 7.79% | 1.79% | 9.22% | 1.08% | -11% | 10.7% | 1.96% | 1.07% | 6.17% | 1.13% |
